Results on 31 compounds are retold here after ChEMBL document CHEMBL3988442, “University of Dundee, Small-Polar-MMV Screening Library” (2021).

Screen size: about 48,000 compounds; about 13,000 (27%) showed an effect of 50% or more. This is one part of the list.

The assay concerns Wolbachia pipientis. In words: Anti-Wolbachia Cell-Based Screen. Details: scale not given: in the data most compounds retested in dose-response had high values. The conditions noted are these: 5 µM. It is filed as functional.
Turning to `CCc1cc(N2CCC(n3cc(C(=O)NCC(C)C)nn3)CC2)ncn1`, the “Percent Effect” value is -7.159%.

For the compound `CN(C)CCCn1ccnc1C1CCN(c2cccc(C(=O)O)n2)CC1`, the “Percent Effect” value is given as -0.5716%.

Consider `Cc1cc(C(=O)N2CCN(Cc3ccco3)C(CCO)C2)cc(=O)[nH]1` (stereo unspecified), for which the “Percent Effect” value is -4.439%.

In the case of `Cn1cc(CN(C(=O)C2COc3ccccc3C2)C2CC2)cn1` (stereo unspecified), the “Percent Effect” value is on record as -27.95%.

As for `CC(C)NC(=O)N1CCC2(CCCO2)C1` (stereo unspecified), the “Percent Effect” value turned out to be 5.792%.

Consider `COCC1CN(CCOc2ccc(Cl)cc2)Cc2c1cnn2C.O=C(O)C(F)(F)F.O=C(O)C(F)(F)F` (stereo unspecified), for which the “Percent Effect” value came to 128.1%.

`CCC[C@@H]1CN(Cc2nnc(-c3cccc(F)c3)o2)C[C@H]1NC(C)=O`: the “Percent Effect” value was -4.818%.

As for `COc1ccc(C2=CCN(C(=O)C3CCN(C)C(=O)C3)CC2)cc1` (stereo unspecified), the “Percent Effect” value amounted to -8.99%.

As to `CCn1ncc2c1CN(C(=O)c1ccc3c(c1)OCO3)CC2COC` (stereo unspecified), the “Percent Effect” value is 10.24%.

Turning to `O=C(c1cnc(-c2cccs2)s1)N1CCCC(n2ccnc2)C1` (stereo unspecified), the “Percent Effect” value stood at 98.86%.

In the case of `O=C(NCC1(O)CCOCC1)c1ccc(F)cc1`, the “Percent Effect” value was 96.45%.

For the compound `CC(=O)N1CCN2C(=O)N(Cc3ccc(F)cc3)C[C@H]2C1`, the “Percent Effect” value is given as -0.8027%.

For `O=C(Cc1ccc(F)cc1)NCCc1ccoc1`, the “Percent Effect” value is on record as 13.31%.

For the compound `CCOCCCNC(=O)N(C)Cc1ccc(SC)c(OC)c1`, the “Percent Effect” value is recorded as 10.44%.

Consider `Cc1ccc(S(=O)(=O)Cc2noc([C@@H]3C[C@@H](O)CN3C(C)C)n2)cc1`, for which the “Percent Effect” value stood at -1.954%.

Turning to `CCCC(=O)N1CCC(c2cc3cccnc3c(O)n2)CC1`, the “Percent Effect” value came out at 125.1%.

Take `Cc1ccccc1[C@@H]1CN(Cc2nc3ncccn3n2)C[C@H]1C(=O)O`: the “Percent Effect” value was -5.6%.

As to `CN(C)S(=O)(=O)N1C[C@@H]2CC[C@H](C1)N(Cc1ccc3nsnc3c1)C2`, the “Percent Effect” value was 4.433%.

As for `CCOc1ccccc1C(=O)NS(=O)(=O)c1ccc2c(c1)OCCCO2`, the “Percent Effect” value is reported as -4.596%.

Consider `CCN(c1ccc(C(=O)N2CCCCC2)cc1)S(=O)(=O)CC`, for which the “Percent Effect” value amounted to 114.5%.

Consider `CC(C)N1CCN(C)CC1c1nnc2ccc(C(=O)N3CCCC3)cn12` (stereo unspecified), for which the “Percent Effect” value was -1.369%.

Take `CCc1cc(NCCNc2cccnc2)n2nccc2n1`: the “Percent Effect” value turned out to be -9.581%.

`CC(NC(=O)CCCOc1ccccc1)c1nnc2n1CCCCC2` (stereo unspecified): the “Percent Effect” value came out at -1.101%.

Regarding `c1ccc(CN2CCCC(CNc3ncnc4c3CCNCC4)C2)cc1` (stereo unspecified), the “Percent Effect” value is 100.7%.

Regarding `COCC(=O)N1CCC(C(=O)Nc2ccc(C(C)=O)cc2)CC1`, the “Percent Effect” value is -27.44%.

On to `Cc1ccc(CNC(=O)NC2CCC(O)CC2)c(N2CCCC2)c1` (stereo unspecified), for which the “Percent Effect” value came out at -1.85%.

`CN(Cc1cc2n(n1)CCN(C(=O)c1cccnc1)C2)Cc1nccs1`: the “Percent Effect” value is reported as 89.98%.

As for `CCc1nc(C2CCCN(C(=O)c3ccc(OC)cc3)C2)no1` (stereo unspecified), the “Percent Effect” value was found to be 87.64%.

As to `COc1ccc(S(=O)(=O)C(C)C(=O)NCCOc2cccc(C)c2)cc1` (stereo unspecified), the “Percent Effect” value is on record as 1.494%.

For `Cc1ccc(S(=O)(=O)N2CCN(C)C3(CCC(=O)N(C)CC3)C2)s1` (stereo unspecified), the “Percent Effect” value is listed as 14.37%.

Take `NC(=O)C1CCCN1Cc1ccccc1NC(=O)CC(F)(F)F` (stereo unspecified): the “Percent Effect” value was -9.794%.
